{"source": "paper PMC11062922", "about": "(Nature Chemical Biology, 2023)", "test_system": "PLK4", "settings": "read-out: apparent Kd, n = 1", "note": "Like-named read-outs stand apart in the source and are kept apart here.", "data": [{"substance": "Lestaurtinib", "values": [{"measurement": "potency estimated from few doses", "setting": "compound concentrations:100 nM and 1000 nM (sheet 'Lestaurtinib' of Supplementary Table 1),run:Lestaurtinib_02422_R1,Plate:MR006", "value": 56.6, "unit": "nM"}, {"measurement": "potency estimated from few doses", "setting": "compound concentrations:100 nM and 1000 nM (sheet 'Lestaurtinib' of Supplementary Table 1),run:Lestaurtinib_02422_R3,Plate:MR006", "value": 60.8, "unit": "nM"}, {"measurement": "potency estimated from few doses", "setting": "compound concentrations:100 nM and 1000 nM (sheet 'Lestaurtinib' of Supplementary Table 1),run:Lestaurtinib_02437_R1,Plate:MR007", "value": 58.1, "unit": "nM"}, {"measurement": "potency estimated from few doses", "setting": "compound concentrations:100 nM and 1000 nM (sheet 'Lestaurtinib' of Supplementary Table 1),run:Lestaurtinib_02437_R2,Plate:MR007", "value": 61.6, "unit": "nM"}, {"measurement": "potency estimated from few doses", "setting": "compound concentrations:100 nM and 1000 nM (sheet 'Lestaurtinib' of Supplementary Table 1),run:Lestaurtinib_02437_R3,Plate:MR007", "value": 41, "unit": "nM"}, {"measurement": "potency estimated from few doses", "setting": "compound concentrations:100 nM and 1000 nM (sheet 'Lestaurtinib' of Supplementary Table 1),run:Lestaurtinib_02438_R2,Plate:MR008", "value": 70.6, "unit": "nM"}, {"measurement": "potency estimated from few doses", "setting": "compound concentrations:100 nM and 1000 nM (sheet 'Lestaurtinib' of Supplementary Table 1),run:Lestaurtinib_02438_R3,Plate:MR008", "value": 67.9, "unit": "nM"}, {"measurement": "potency estimated from few doses", "setting": "compound concentrations:100 nM and 1000 nM (sheet 'Lestaurtinib' of Supplementary Table 1),run:Lestaurtinib_02443_R1,Plate:MR009", "value": 70.3, "unit": "nM"}, {"measurement": "potency estimated from few doses", "setting": "compound concentrations:100 nM and 1000 nM (sheet 'Lestaurtinib' of Supplementary Table 1),run:Lestaurtinib_02443_R2,Plate:MR009", "value": 81, "unit": "nM"}, {"measurement": "potency estimated from few doses", "setting": "compound concentrations:100 nM and 1000 nM (sheet 'Lestaurtinib' of Supplementary Table 1),run:Lestaurtinib_02443_R3,Plate:MR009", "value": 62.6, "unit": "nM"}, {"measurement": "potency estimated from few doses", "setting": "compound concentrations:100 nM and 1000 nM (sheet 'Lestaurtinib' of Supplementary Table 1),run:Lestaurtinib_02473_R3,Plate:MR010", "value": 43.1, "unit": "nM"}, {"measurement": "potency estimated from few doses", "setting": "compound concentrations:100 nM and 1000 nM (sheet 'Lestaurtinib' of Supplementary Table 1),run:Lestaurtinib_02482_R2,Plate:MR011", "value": 113, "unit": "nM"}, {"measurement": "potency estimated from few doses", "setting": "compound concentrations:100 nM and 1000 nM (sheet 'Lestaurtinib' of Supplementary Table 1),run:Lestaurtinib_02487_R1,Plate:MR012", "value": 79.1, "unit": "nM"}, {"measurement": "potency estimated from few doses", "setting": "compound concentrations:100 nM and 1000 nM (sheet 'Lestaurtinib' of Supplementary Table 1),run:Lestaurtinib_02487_R3,Plate:MR012", "value": 83.9, "unit": "nM"}, {"measurement": "potency estimated from few doses", "setting": "compound concentrations:100 nM and 1000 nM (sheet 'Lestaurtinib' of Supplementary Table 1),run:Lestaurtinib_02496_R1,Plate:MR013", "value": 78.2, "unit": "nM"}, {"measurement": "potency estimated from few doses", "setting": "compound concentrations:100 nM and 1000 nM (sheet 'Lestaurtinib' of Supplementary Table 1),run:Lestaurtinib_02496_R2,Plate:MR013", "value": 94.1, "unit": "nM"}, {"measurement": "potency estimated from few doses", "setting": "compound concentrations:100 nM and 1000 nM (sheet 'Lestaurtinib' of Supplementary Table 1),run:Lestaurtinib_02496_R3,Plate:MR013", "value": 53.6, "unit": "nM"}, {"measurement": "potency estimated from few doses", "setting": "compound concentrations:100 nM and 1000 nM (sheet 'Lestaurtinib' of Supplementary Table 1),run:Lestaurtinib_02566_R2,Plate:MR014", "value": 56, "unit": "nM"}, {"measurement": "potency estimated from few doses", "setting": "compound concentrations:100 nM and 1000 nM (sheet 'Lestaurtinib' of Supplementary Table 1),run:Lestaurtinib_02566_R3,Plate:MR014", "value": 92.7, "unit": "nM"}, {"measurement": "potency estimated from few doses", "setting": "compound concentrations:100 nM and 1000 nM (sheet 'Lestaurtinib' of Supplementary Table 1),run:Lestaurtinib_02572_R1,Plate:MR015", "value": 50.1, "unit": "nM"}, {"measurement": "potency estimated from few doses", "setting": "compound concentrations:100 nM and 1000 nM (sheet 'Lestaurtinib' of Supplementary Table 1),run:Lestaurtinib_02572_R2,Plate:MR015", "value": 77.6, "unit": "nM"}, {"measurement": "potency estimated from few doses", "setting": "compound concentrations:100 nM and 1000 nM (sheet 'Lestaurtinib' of Supplementary Table 1),run:Lestaurtinib_02577_R1,Plate:MR016", "value": 55.9, "unit": "nM"}, {"measurement": "potency estimated from few doses", "setting": "compound concentrations:100 nM and 1000 nM (sheet 'Lestaurtinib' of Supplementary Table 1),run:Lestaurtinib_02577_R3,Plate:MR016", "value": 35.1, "unit": "nM"}, {"measurement": "potency estimated from few doses", "setting": "compound concentrations:100 nM and 1000 nM (sheet 'Lestaurtinib' of Supplementary Table 1),run:Lestaurtinib_02584_R1,Plate:MR017", "value": 56.6, "unit": "nM"}, {"measurement": "potency estimated from few doses", "setting": "compound concentrations:100 nM and 1000 nM (sheet 'Lestaurtinib' of Supplementary Table 1),run:Lestaurtinib_02584_R2,Plate:MR017", "value": 79.8, "unit": "nM"}, {"measurement": "potency estimated from few doses", "setting": "compound concentrations:100 nM and 1000 nM (sheet 'Lestaurtinib' of Supplementary Table 1),run:Lestaurtinib_02584_R3,Plate:MR017", "value": 76.3, "unit": "nM"}, {"measurement": "potency estimated from few doses", "setting": "compound concentrations:100 nM and 1000 nM (sheet 'Lestaurtinib' of Supplementary Table 1),run:Lestaurtinib_02601_R3,Plate:MR018", "value": 59.1, "unit": "nM"}, {"measurement": "potency estimated from few doses", "setting": "compound concentrations:100 nM and 1000 nM (sheet 'Lestaurtinib' of Supplementary Table 1),run:Lestaurtinib_02606_R2,Plate:MR019", "value": 68.7, "unit": "nM"}, {"measurement": "potency estimated from few doses", "setting": "compound concentrations:100 nM and 1000 nM (sheet 'Lestaurtinib' of Supplementary Table 1),run:Lestaurtinib_02606_R3,Plate:MR019", "value": 58, "unit": "nM"}, {"measurement": "potency estimated from few doses", "setting": "compound concentrations:100 nM and 1000 nM (sheet 'Lestaurtinib' of Supplementary Table 1),run:Lestaurtinib_02624_R1,Plate:MR020", "value": 169, "unit": "nM"}, {"measurement": "potency estimated from few doses", "setting": "compound concentrations:100 nM and 1000 nM (sheet 'Lestaurtinib' of Supplementary Table 1),run:Lestaurtinib_02624_R3,Plate:MR020", "value": 47.2, "unit": "nM"}, {"measurement": "potency estimated from few doses", "setting": "compound concentrations:100 nM and 1000 nM (sheet 'Lestaurtinib' of Supplementary Table 1),run:Lestaurtinib_02724_R1,Plate:MR021", "value": 70.6, "unit": "nM"}, {"measurement": "potency estimated from few doses", "setting": "compound concentrations:100 nM and 1000 nM (sheet 'Lestaurtinib' of Supplementary Table 1),run:Lestaurtinib_02724_R2,Plate:MR021", "value": 57.7, "unit": "nM"}, {"measurement": "potency estimated from few doses", "setting": "compound concentrations:100 nM and 1000 nM (sheet 'Lestaurtinib' of Supplementary Table 1),run:Lestaurtinib_02724_R3,Plate:MR021", "value": 86.8, "unit": "nM"}, {"measurement": "potency estimated from few doses", "setting": "compound concentrations:100 nM and 1000 nM (sheet 'Lestaurtinib' of Supplementary Table 1),run:Lestaurtinib_02741_R1,Plate:MR023", "value": 235, "unit": "nM"}, {"measurement": "potency estimated from few doses", "setting": "compound concentrations:100 nM and 1000 nM (sheet 'Lestaurtinib' of Supplementary Table 1),run:Lestaurtinib_02741_R2,Plate:MR023", "value": 213, "unit": "nM"}, {"measurement": "potency estimated from few doses", "setting": "compound concentrations:100 nM and 1000 nM (sheet 'Lestaurtinib' of Supplementary Table 1),run:Lestaurtinib_02741_R3,Plate:MR023", "value": 215, "unit": "nM"}, {"measurement": "potency estimated from few doses", "setting": "compound concentrations:100 nM and 1000 nM (sheet 'Lestaurtinib' of Supplementary Table 1),run:Lestaurtinib_02748_R2,Plate:MR024", "value": 80.7, "unit": "nM"}, {"measurement": "potency estimated from few doses", "setting": "compound concentrations:100 nM and 1000 nM (sheet 'Lestaurtinib' of Supplementary Table 1),run:Lestaurtinib_02752_R1,Plate:MR025", "value": 93.7, "unit": "nM"}, {"measurement": "potency estimated from few doses", "setting": "compound concentrations:100 nM and 1000 nM (sheet 'Lestaurtinib' of Supplementary Table 1),run:Lestaurtinib_02752_R2,Plate:MR025", "value": 68.6, "unit": "nM"}, {"measurement": "potency estimated from few doses", "setting": "compound concentrations:100 nM and 1000 nM (sheet 'Lestaurtinib' of Supplementary Table 1),run:Lestaurtinib_02765_R1,Plate:MR026", "value": 165, "unit": "nM"}, {"measurement": "potency estimated from few doses", "setting": "compound concentrations:100 nM and 1000 nM (sheet 'Lestaurtinib' of Supplementary Table 1),run:Lestaurtinib_02766_R1,Plate:MR027", "value": 56.5, "unit": "nM"}]}]}
